D1 ag – Allosteric Agonists of the Human D1 Dopamine Receptor: qHTS; activation, % at 2 µM; D(1A) dopamine receptor (Homo sapiens), P21728; 360,000 compounds, 1% hits; HEK293 T-REx D1 cells, calcium flux, agonist mode; AID 504660, 2011
Target sequence (P21728 whole entry, looked up): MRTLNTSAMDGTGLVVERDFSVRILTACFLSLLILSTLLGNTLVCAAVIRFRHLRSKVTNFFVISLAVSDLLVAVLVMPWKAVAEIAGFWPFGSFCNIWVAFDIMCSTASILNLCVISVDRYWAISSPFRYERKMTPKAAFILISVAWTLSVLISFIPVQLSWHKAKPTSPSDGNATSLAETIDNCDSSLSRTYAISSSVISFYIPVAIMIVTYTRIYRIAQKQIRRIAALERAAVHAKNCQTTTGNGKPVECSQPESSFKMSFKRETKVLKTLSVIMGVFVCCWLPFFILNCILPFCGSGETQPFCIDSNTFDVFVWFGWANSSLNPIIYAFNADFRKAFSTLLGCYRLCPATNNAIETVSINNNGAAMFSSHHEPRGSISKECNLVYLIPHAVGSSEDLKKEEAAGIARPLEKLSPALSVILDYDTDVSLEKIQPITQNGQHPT
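Inducible HEK293 T-REx D1 cells, force-coupled to calcium signalling, were plated at 4000 cells/well with tetracycline and held overnight at 30 C. After no-wash calcium dye loading, compound-evoked calcium rise over 180 s flagged agonists.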
TRHR agonist – qHTS for Small Molecule Agonists and Allosteric Enhancers of Human TRH Receptor: Primary Screen for Agonists | activation, % at 2 µM | 360,000 compounds, 0.18% hits | Thyrotropin-releasing hormone receptor (Homo sapiens), P34981 | TRHR cells, calcium flux fluo-8, FDSS agonist mode
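Read-out: compound-evoked intracellular calcium rise in TRHR cells, fluo-8 dye, kinetic FDSS fluorescence at 1 s/cycle following a 10-cycle baseline. Cells cultured overnight before dye loading (30 min–1.5 h, RT).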
D1 antag – Antagonist of Human D 1 Dopamine Receptor: qHTS. activity change, negative = inhibition, % at 10 µM. 360,000 compounds, 3.2% hits. D(1A) dopamine receptor (Homo sapiens), P21728. HEK293 TREx D1 cells, calcium flux, dopamine EC80; active compounds read low; in the data active means activity change below about -30%
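Inducible Hek293 Trex D1 cells (tetracycline, overnight, 30 C). Calcium dye 30–90 min RT. Antagonist mode: EC80 dopamine added after 180 s compound read.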
D1 potentiator – Potentiators of Human D1 Dopamine Receptor: qHTS. 360,000 compounds, 0.036% hits. HEK293 TREx D1 cells, calcium flux, dopamine EC20 potentiation. AID 504651, 2011. potentiation, % at 10 µM; in the data active means potentiation above about 30%
TRHR enhancer – qHTS for Small Molecule Agonists and Allosteric Enhancers of Human TRH Receptor: Primary Screen for Enhancers. enhancement, % at 2 µM. AID 493056, 2011. 360,000 compounds, 0.66% hits. Thyrotropin-releasing hormone receptor (Homo sapiens), P34981. TRHR cells, fluo-8 calcium fluorescence, EC20 TRH enhancement; in the data active means enhancement above about 30%
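Enhancer read-out: after compound pinning and an initial kinetic agonist-mode read, an EC20 of TRH (10 nM final) was injected and fluo-8 calcium signal (Ex 480/Em 530) followed at 1 s/cycle for 100 cycles in TRHR-expressing cells.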
Of the large screens only hits and unclear results are named; the others gave an inactive call; ! = not confirmed by another sample. Rows were chosen to be rich in hits. Some 4.7% of all compounds tested hit in one or more screens of this group. Unless noted, no stated cut-off is given here; in the data, active means activation above about 30%; inactive means the rest.

O=[N+]([O-])c1ccc2[nH]c(O)c(N=Nc3ccc(F)cc3)c2c1	none
COc1ccc(N2CCN(C(=O)COC(=O)c3cc(S(=O)(=O)N(C)C)ccc3N3CCCC3)CC2)cc1	D1 antag -48
O=C(CSc1nc2c([nH]c3ccccc32)c(=O)n1-c1cccc(Cl)c1)NCC1CCCO1 (configuration not stated)	none
COc1ccccc1-c1cc(C(=O)NC2CCCC2)no1	D1 antag -31.6
O=C(Nc1ccc(Cc2ccncc2)cc1)C1CCC(N2C(=O)C3CCCCC3C2=O)CC1 (configuration not stated)	D1 antag -38.6
CCC1CCCCN1C(=O)c1ccc2c(c1)N(Cc1cccc(Cl)c1)C(=O)c1ccccc1S2(=O)=O (configuration not stated)	none
O=C(NCc1ccco1)c1ccc([N+](=O)[O-])o1	TRHR enhancer 68.8
Cc1nn2c(=O)cc(COC(=O)COc3ccccc3C)nc2s1	none
CCc1ccc(NS(=O)(=O)c2cc(OC)ccc2OC)cc1	none
CCOc1ccc(N(C)c2ccc(/C=C3/SC(=S)NC3=O)cc2)cc1	D1 ag 133
COc1ccc(C(=O)O)cc1S(=O)(=O)Nc1ccc(C)cc1	D1 antag -70
Cc1ccccc1N1CCN(C2CCCN(C(=O)CN3CCCC3=O)C2)CC1 (configuration not stated)	none
CC1(C)CCCC(C)(C)N1CC(O)COCCOc1ccc(Br)cc1 (configuration not stated)	D1 ag 39
CCc1cccc(-n2nnc(-c3nsc(NC(=O)c4cccs4)n3)c2C)c1	none
COc1cc(-c2c(C(C)=O)c(C)nc3c2C(=O)c2ccccc2-3)cc(OC)c1OC	none
COc1ccccc1C(=O)N/N=C/C(C)=C/c1ccccc1	D1 antag -64
COc1ccc(C(=O)Nc2cccc(NC(=O)c3cccs3)c2)cc1	D1 antag -31
CC(Oc1ccccc1)C(=O)Nc1cccc(-c2nc3ccccc3[nH]2)c1 (configuration not stated)	D1 antag -40
CS(=O)(=O)N1CCN=C1SCc1ccccc1	TRHR enhancer 31.5
CC1=C(c2ccc(C)c(C)c2)S(=O)(=O)N=C1N1CCN(c2cccc(C(F)(F)F)c2)CC1	none
O=C(NN=C1CCCC1)c1sc2ccccc2c1Cl	none
O=S(=O)(NCC(c1ccco1)S(=O)(=O)c1cccs1)c1ccc(Cl)cc1 (configuration not stated)	none (no result: D1 antag)
CCOc1ccccc1CNC(=O)CCCn1ncn2c(cc3occc32)c1=O	D1 antag -40!
CCCCOc1ccc(/C=C/C(=O)Nc2ccc([N+](=O)[O-])cc2C)cc1	none
O=C(NC(=S)Nc1ccccc1Br)c1ccc2c(c1)OCO2	none
COC(=O)CCC(=O)NNC(=O)c1cccc(Br)c1	D1 antag -38
Cc1ccccc1C(=O)N1CCN(c2ccc(NC(=O)c3cccnc3Cl)cc2)CC1	none
CCOC(=O)N1CCN(C(=O)c2c[nH]c3ccc(S(=O)(=O)N(C)c4cccc(C)c4)cc3c2=O)CC1	none
O=C1c2ccccc2C(O)N1c1ccc(Cl)cc1 (configuration not stated)	none
Cc1cc(OCC(=O)NC2CCCCC2)ccc1Cl	none
Cc1cc(OCC(=O)OCC(=O)N2CCc3ccccc3C2)ccc1Cl	D1 antag -43
O=C1CC(c2ccc(F)cc2)Sc2nc(C34CC5CC(CC(C5)C3)C4)nn21 (configuration not stated)	D1 antag -52
COc1cccc(NC(=O)c2sc3nc(C)c(C(=O)Nc4ccc(C)cc4C)c(-c4ccco4)c3c2N)c1	D1 ag 36
COc1ccc(C2CC(=O)N3CN(c4ccc(C)c(Cl)c4)CSC3=C2C#N)cc1 (configuration not stated)	TRHR enhancer 31
Cc1csc2c(N3CCN(S(=O)(=O)c4ccc(Cl)cc4)CC3)ncnc12	D1 antag -35
CC(CCCC(C)(C)O)CC1C2=C(CCCC2=O)OC2=C1C(=O)CCC2 (configuration not stated)	none
O=C(CSc1nc(-c2ccccc2)ns1)N1CCOCC1	none
CC(=O)N1CCc2c(sc3c2c(=O)n(-c2ccccc2Cl)c(=O)n3C)C1	none
Cc1nc2sc3c(c2c(=O)[nH]1)CCC3	none
Cc1c(C(=O)O)oc2c1ccc1ccccc12	none
Cc1ccc(Nc2nnc(C3C(=O)N(C)C4(C)CC3c3cc(Br)ccc3O4)s2)cc1 (configuration not stated)	D1 ag 36
CC(=O)c1cccc(NC(=O)CC(c2ccc(C)cc2)N2Cc3ccccc3C2=O)c1 (configuration not stated)	none
Clc1ccccc1CNc1ncnc2c1c(-c1ccccc1)cn2-c1ccccc1	none
Cn1cc([C@@H]2C[C@H]3CN(Cc4cccc(Cl)c4)C(=O)[C@]34CCCN24)c(-c2ccccc2)n1	D1 antag -30.9
CCc1cccc(NC(=O)C(Cc2ccccc2)NS(=O)(=O)c2cccs2)c1 (configuration not stated)	none
CCOC(=O)N1CCc2c(sc3ncn(Cc4ccc(F)cc4)c(=O)c23)C1	none
OC(CCCN1CCCCC1)(c1ccccc1)c1ccccc1	D1 antag -34
O=C(NNC(=S)NC(=O)c1sc2ccccc2c1Cl)c1ccc(Cl)cc1	D1 ag 141.5, D1 antag -38.4
CC(C)c1cc(C(=O)NCCc2ccccc2)no1	none
O=S(=O)(O)C1CCNCC1	D1 antag -49
CCSc1nc2sc3c(c2c(=O)n1-c1ccc(C)cc1)CCCC3	none
CN(C)CCCN1c2ccccc2CCc2ccc(Cl)cc21	D1 ag 36, D1 antag -96
CNC(=S)N(CCc1c(C)[nH]c2ccccc12)Cc1ccco1	D1 antag -38
CN(CCCC1CCCC1)C(=O)CC1C(=O)NCCN1Cc1cccc(F)c1F (configuration not stated)	D1 potentiator 30
COc1cc(/C=C2\SC(=S)N(NC(=O)c3ccccc3OC)C2=O)ccc1O	D1 ag 48.5
CCc1ccc(NC(=O)Cn2c(=O)n(CCCCC(=O)NCc3ccccc3Cl)c(=O)c3ccccc32)cc1	none
O=C(CNCC1CCCCC1)Nc1ccc(OC(F)(F)F)cc1	D1 ag 93, D1 antag -42
COC(=O)c1cc(NC(=O)c2ccc(-c3ccccc3)cc2)ccc1Cl	none
Cc1cccc(N2CCN(C(=O)C3CCN(S(=O)(=O)c4cccs4)CC3)CC2)c1C	D1 antag -34.1
Cc1ccc(C(=O)NNC(=S)Nc2cccc3ccccc23)s1	D1 antag -37.0

Assay outcomes deposited in PubChem by National Center for Advancing Translational Sciences (NCATS).
